Data: PubChem BioAssay (NCI)
This is part of a sample that, as a whole, favours compounds with a hit. Of some 79,000 tested, about 15% had one in any assay. The source made the active and inactive calls. Cut-off read from the data, not from the text of the source: active = growth inhibition above about 70%; inactive = the rest.

test: NCI Yeast Anticancer Drug Screen. Data for the sgs1 mgt1 strain (AID 161);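 note: 0% = growth of cultures given vehicle only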; conditions: S. cerevisiae sgs1 mgt1 strain, at 50.0 µM, active compounds read high
In short: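 Compounds are added to genetically altered yeast, and growth is compared with cultures given vehicle alone to give percent inhibition.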

SMILES	growth inhibition
COC1OC(CO)C(O)C2OCCOCCOC3C(OC)OC(CO)C(O)C3OCCOCCOC12 (stereo not drawn)	5.9% (inactive)
CCCN(CCC)CCCCCCCCN	-3.2% (inactive)
[O-][n+]1c(CN2CCCCC2)nc2cccc3c2c1-c1ccccc1-3	-3.5% (inactive)
COC(=O)C1OC(O[C@H]2CC[C@]3(C)[C@H]4CC=C5[C@@H]6CC(C)(C)CC[C@]6(C(=O)OC6OCC(O)C(O)C6OC6OC(C)C(OC7OCC(O)C(O)C7O)C(OC7OCC(O)(CO)C7O)C6O)[C@H](O)C[C@@]5(C)[C@]4(C)CC[C@H]3C2(C)C)C(O)C(O)C1O (stereo partly drawn)	-6.1% (inactive)
CC(C)(C)C(O)CC(O)(C(F)(F)F)C(F)(F)F (stereo not drawn)	-12.8% (inactive)
OC(c1ccncc1)(c1ccc(Cl)cc1)c1cccs1 (stereo not drawn)	6.95% (inactive)
O=C(C[n+]1ccncc1)c1ccc2c(c1)CCCC2	14.7% (inactive)
COC(=O)C1(C2CCc3cc(OC)ccc3C2=O)NC(=S)NC(=O)C1C#N (stereo not drawn)	-18.2% (inactive)
N#C/C(=C\c1cc(Br)cc(Br)c1O)c1ccc([N+](=O)[O-])cc1	-6.8% (inactive)
N#CC(CCc1ccccc1)(c1ccccc1)c1ccccc1	-5.85% (inactive)
CCOC(=O)c1nc2ccc(C(F)(F)F)cc2nc1NCc1ccc(F)cc1	20.7% (inactive)
CN(C)CCNC1=CC(=O)c2nc3ccccc3c3ccnc1c23	26.8% (inactive)
C[C@H](CCc1nc(C#N)c(N)o1)[C@H]1CC[C@H]2[C@@H]3[C@@H](O)CC4C[C@@H](O)CC[C@]4(C)[C@H]3C[C@@H](O)[C@]12C (stereo partly drawn)	10.7% (inactive)
